PubChem BioAssay AID1835 (Johns Hopkins Ion Channel Center, 2009)
Screen size: about 2,400 compounds; about 750 (31%) were called active. The list shows a part of the results. A number with no mark means an inactive call.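 Rule for the calls: active = median signal gain over dofetilide-blocked control wells reaching their mean plus 3 SD, so readout 1 at least 0; inactive = the rest.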

target: Voltage-gated inwardly rectifying potassium channel KCNH2 (Homo sapiens) (UniProt Q12809); assay: hERG protection against dofetilide inhibition, confirmation, cell-based, thallium flux, duplicate retest, dofetilide IC70 (AID 1835); details: hERG cell line, FluxOR thallium flux, dofetilide-blocked; at 10 µM; active compounds read high
Sequence (Q12809 whole entry, looked up): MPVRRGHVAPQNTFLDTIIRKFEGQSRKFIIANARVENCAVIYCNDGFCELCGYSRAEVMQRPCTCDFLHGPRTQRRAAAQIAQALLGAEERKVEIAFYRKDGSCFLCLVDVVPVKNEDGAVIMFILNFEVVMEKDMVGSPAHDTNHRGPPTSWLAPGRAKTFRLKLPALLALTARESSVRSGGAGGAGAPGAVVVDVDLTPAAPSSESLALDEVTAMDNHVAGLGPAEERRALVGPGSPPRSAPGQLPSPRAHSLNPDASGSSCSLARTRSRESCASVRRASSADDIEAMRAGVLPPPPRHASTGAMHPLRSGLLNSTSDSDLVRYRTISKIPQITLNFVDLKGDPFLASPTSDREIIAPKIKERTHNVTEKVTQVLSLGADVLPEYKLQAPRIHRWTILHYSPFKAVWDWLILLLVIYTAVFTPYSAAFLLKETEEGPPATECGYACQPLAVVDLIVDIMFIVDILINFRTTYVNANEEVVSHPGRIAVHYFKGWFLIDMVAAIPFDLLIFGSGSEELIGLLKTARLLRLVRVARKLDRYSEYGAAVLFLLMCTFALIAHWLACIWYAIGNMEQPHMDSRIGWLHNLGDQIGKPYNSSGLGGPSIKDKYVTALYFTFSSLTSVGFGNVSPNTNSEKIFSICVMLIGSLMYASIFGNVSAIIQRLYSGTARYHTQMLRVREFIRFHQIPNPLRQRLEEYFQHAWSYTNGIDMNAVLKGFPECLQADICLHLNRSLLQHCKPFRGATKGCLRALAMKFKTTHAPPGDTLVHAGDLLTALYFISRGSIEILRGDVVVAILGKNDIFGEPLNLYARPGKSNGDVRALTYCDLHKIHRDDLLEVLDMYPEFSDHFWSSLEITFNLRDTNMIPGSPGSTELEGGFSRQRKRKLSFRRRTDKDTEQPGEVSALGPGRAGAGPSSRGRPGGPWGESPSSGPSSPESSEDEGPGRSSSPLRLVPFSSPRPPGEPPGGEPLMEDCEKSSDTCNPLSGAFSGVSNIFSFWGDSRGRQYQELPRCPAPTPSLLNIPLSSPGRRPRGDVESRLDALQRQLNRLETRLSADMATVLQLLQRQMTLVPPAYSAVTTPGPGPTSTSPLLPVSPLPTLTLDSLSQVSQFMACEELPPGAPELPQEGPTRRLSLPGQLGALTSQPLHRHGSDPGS

Question: With `CCC1(c2ccccc2)NC(=S)N(c2ccc(C)cc2)N1` (centres undefined) as the molecule, how does the activity increase over dofetilide control, less the hit threshold read?
Answer: The activity increase over dofetilide control, less the hit threshold was 113% (active).

Question: For `Fc1ccc(N2CCN(c3ccc4c(C(F)(F)F)cc(C(F)(F)F)nc4n3)CC2)cc1`, which activity increase over dofetilide control, less the hit threshold is on record?
Answer: Its activity increase over dofetilide control, less the hit threshold is -8%.

Question: For `Nc1nonc1-n1nnc(C(=O)N/N=C/c2cccc(Cl)c2Cl)c1CN1CCCC1`, which activity increase over dofetilide control, less the hit threshold is on record?
Answer: The activity increase over dofetilide control, less the hit threshold was 5% (active).

Question: With `CC/C(=N\NC(=S)Nc1cccc(C)c1)c1ccccc1` as the molecule, how does the activity increase over dofetilide control, less the hit threshold read?
Answer: Its activity increase over dofetilide control, less the hit threshold is -1%.

Question: For `O=C1CC(O)(C(F)(F)F)Oc2c1ccc1ccccc21` (centres undefined), which activity increase over dofetilide control, less the hit threshold is on record?
Answer: The activity increase over dofetilide control, less the hit threshold was 13% (active).

Question: With `O=C1C=C(Nc2cccc3cccnc23)c2ccccc2C1=O` as the molecule, how does the activity increase over dofetilide control, less the hit threshold read?
Answer: The activity increase over dofetilide control, less the hit threshold was -5%.

Question: With `CCOc1ccc(NC(=O)c2ccc3c(c2)CCN3S(C)(=O)=O)cc1` as the molecule, how does the activity increase over dofetilide control, less the hit threshold read?
Answer: The activity increase over dofetilide control, less the hit threshold was -21%.

Question: For `CC1CC(OCC(O)C[N+]2(C)CCOCC2)CC(C)(C)C1` (centres undefined), which activity increase over dofetilide control, less the hit threshold is on record?
Answer: Its activity increase over dofetilide control, less the hit threshold is -13%.

Question: How did the activity increase over dofetilide control, less the hit threshold turn out when `O=C(c1cncc(Br)c1)N1CCc2ccccc2C1` was run?
Answer: The activity increase over dofetilide control, less the hit threshold was -15%.

Question: With `C/C(CCC12CC3CC(CC(C3)C1)C2)=N\NC(N)=S` as the molecule, how does the activity increase over dofetilide control, less the hit threshold read?
Answer: The activity increase over dofetilide control, less the hit threshold was 0%.

Question: For `O=C(NC(=S)Nc1cccc(Cl)c1)c1cncc(Br)c1`, which activity increase over dofetilide control, less the hit threshold is on record?
Answer: The activity increase over dofetilide control, less the hit threshold was -10%.

Question: Which activity increase over dofetilide control, less the hit threshold does the source give for `Cn1c2ccccc2c(=O)c2c(=O)n(Cc3ccco3)c(-c3ccc(Cl)cc3Cl)nc21` here?
Answer: Its activity increase over dofetilide control, less the hit threshold is -10%.

Question: How did the activity increase over dofetilide control, less the hit threshold turn out when `CCC(C)(C)NC(=O)c1ccc(Sc2nncn2C)c([N+](=O)[O-])c1` was run?
Answer: Its activity increase over dofetilide control, less the hit threshold is -4%.

Question: Which activity increase over dofetilide control, less the hit threshold does the source give for `O=C(Nc1cccnc1)c1ccc(COc2ccccc2Br)o1` here?
Answer: The activity increase over dofetilide control, less the hit threshold was -3%.

Question: With `Cc1cccc(C(=O)NNC(=S)NC(=O)c2ccccc2)c1` as the molecule, how does the activity increase over dofetilide control, less the hit threshold read?
Answer: The activity increase over dofetilide control, less the hit threshold was -20%.

Question: `CCc1ccc(S(=O)(=O)NC(=S)NC2CCCCC2)cc1` was tested. Which activity increase over dofetilide control, less the hit threshold did it give?
Answer: Its activity increase over dofetilide control, less the hit threshold is 35% (active).

Question: How did the activity increase over dofetilide control, less the hit threshold turn out when `COc1ccc(-n2c(SCc3ccccn3)nc3c(c2=O)SCC3)cc1OC` was run?
Answer: The activity increase over dofetilide control, less the hit threshold was 3% (active).

Question: How did the activity increase over dofetilide control, less the hit threshold turn out when `O=C(C[n+]1ccccc1)N/N=C/c1ccc(Cl)c(Cl)c1` was run?
Answer: Its activity increase over dofetilide control, less the hit threshold is -13%.

Question: `CC1CCN(S(=O)(=O)c2ccc3nc(N4CCN(c5ccccc5)CC4)ccc3c2)CC1` was tested. Which activity increase over dofetilide control, less the hit threshold did it give?
Answer: Its activity increase over dofetilide control, less the hit threshold is -22%.

Question: With `O=[N+]([O-])c1cccnc1Sc1n[nH]c(-c2ccc(Cl)cc2)n1` as the molecule, how does the activity increase over dofetilide control, less the hit threshold read?
Answer: Its activity increase over dofetilide control, less the hit threshold is -14%.

Question: How did the activity increase over dofetilide control, less the hit threshold turn out when `Cc1ccc(Cn2c(=S)[nH]c3ccccc3c2=O)cc1` was run?
Answer: Its activity increase over dofetilide control, less the hit threshold is 3% (active).

Question: How did the activity increase over dofetilide control, less the hit threshold turn out when `O=C(Nc1ccccc1C(=O)O)c1cccc(NC(=O)c2ccco2)c1` was run?
Answer: The activity increase over dofetilide control, less the hit threshold was -3%.

Question: Which activity increase over dofetilide control, less the hit threshold does the source give for `CCC1(C)CC2(CCCN(CCC(=O)c3ccccc3)C2)CCO1` (centres undefined) here?
Answer: The activity increase over dofetilide control, less the hit threshold was -34%.

Question: How did the activity increase over dofetilide control, less the hit threshold turn out when `CCN(c1ccccc1)S(=O)(=O)c1ccc(NC(=S)NC(=O)c2ccc(Br)o2)cc1` was run?
Answer: Its activity increase over dofetilide control, less the hit threshold is 20% (active).

Question: Which activity increase over dofetilide control, less the hit threshold does the source give for `Cc1c(C)n(CCN(C)C)c2ccc(C(=O)OCCN(C)C)cc12` here?
Answer: The activity increase over dofetilide control, less the hit threshold was -7%.

Question: Which activity increase over dofetilide control, less the hit threshold does the source give for `ON/C=N/C(=S)Nc1ncc(C(F)(F)F)cc1Cl` here?
Answer: Its activity increase over dofetilide control, less the hit threshold is 22% (active).

Question: How did the activity increase over dofetilide control, less the hit threshold turn out when `Cc1nn(Cc2ccccc2)c2c1C(c1cccnc1)C(C#N)=C(N)O2` (centres undefined) was run?
Answer: Its activity increase over dofetilide control, less the hit threshold is -6%.

Question: `COc1cc(OC)cc(C(=O)NNC(=O)C(=O)Nc2cc(OC)c(Cl)cc2OC)c1` was tested. Which activity increase over dofetilide control, less the hit threshold did it give?
Answer: Its activity increase over dofetilide control, less the hit threshold is 68% (active).

Question: With `CCCCNC(=S)NC(=O)c1ccc([N+](=O)[O-])cc1` as the molecule, how does the activity increase over dofetilide control, less the hit threshold read?
Answer: Its activity increase over dofetilide control, less the hit threshold is -4%.

Question: For `CCc1cc(=O)[nH]c(SCc2ccc(C)cc2)n1`, which activity increase over dofetilide control, less the hit threshold is on record?
Answer: The activity increase over dofetilide control, less the hit threshold was -11%.

Question: Which activity increase over dofetilide control, less the hit threshold does the source give for `CC(C)C(=O)Nc1ccc(NC(=O)CCc2ccccc2)cn1` here?
Answer: Its activity increase over dofetilide control, less the hit threshold is -14%.

Question: `O=c1oc2ccccc2c(NC2CCCCC2)c1NS(=O)(=O)c1ccc(Cl)cc1` was tested. Which activity increase over dofetilide control, less the hit threshold did it give?
Answer: Its activity increase over dofetilide control, less the hit threshold is -6%.

Question: Which activity increase over dofetilide control, less the hit threshold does the source give for `Cc1nc(-c2cc(C#N)c(Sc3ccc(Cl)cc3Cl)nc2C)cs1` here?
Answer: Its activity increase over dofetilide control, less the hit threshold is -4%.

Question: `CNC(=O)c1c(O)c2cccc3c2n(c1=O)CC3` was tested. Which activity increase over dofetilide control, less the hit threshold did it give?
Answer: Its activity increase over dofetilide control, less the hit threshold is -17%.

Question: Which activity increase over dofetilide control, less the hit threshold does the source give for `CSC1=C(C#N)C(CC(C)C)C2=C(CCCC2=O)N1` (centres undefined) here?
Answer: The activity increase over dofetilide control, less the hit threshold was -12%.

Question: Which activity increase over dofetilide control, less the hit threshold does the source give for `Oc1c(Br)cc(Br)cc1C=Nc1ccc2[nH]ncc2c1` here?
Answer: The activity increase over dofetilide control, less the hit threshold was -2%.

Question: With `O=C(CCSc1ccc(Br)cc1)c1ccc(O)cc1` as the molecule, how does the activity increase over dofetilide control, less the hit threshold read?
Answer: Its activity increase over dofetilide control, less the hit threshold is 2% (active).

Question: How did the activity increase over dofetilide control, less the hit threshold turn out when `O=C(OCC(=O)N1CCOCC1)c1ccc(Cl)cc1[N+](=O)[O-]` was run?
Answer: Its activity increase over dofetilide control, less the hit threshold is -13%.

Question: For `O=C(NC(=S)Nc1ccc(N2CCCCC2)cc1)c1cccs1`, which activity increase over dofetilide control, less the hit threshold is on record?
Answer: Its activity increase over dofetilide control, less the hit threshold is -2%.

Question: Which activity increase over dofetilide control, less the hit threshold does the source give for `S=c1[nH]c2ccc(Cl)cc2s1` here?
Answer: The activity increase over dofetilide control, less the hit threshold was 91% (active).

Question: `C/C(=N\N1CCN(C2c3ccccc3-c3ccccc32)CC1)c1ccncc1` was tested. Which activity increase over dofetilide control, less the hit threshold did it give?
Answer: Its activity increase over dofetilide control, less the hit threshold is -18%.

Question: With `COc1ccccc1NC(=O)C(=O)NNC(=O)c1ccco1` as the molecule, how does the activity increase over dofetilide control, less the hit threshold read?
Answer: Its activity increase over dofetilide control, less the hit threshold is 35% (active).

Question: `O=C(CN(C(=O)CNS(=O)(=O)c1ccc(F)cc1)c1cccc(F)c1)NCC1CCCO1` (centres undefined) was tested. Which activity increase over dofetilide control, less the hit threshold did it give?
Answer: The activity increase over dofetilide control, less the hit threshold was -17%.

Question: Which activity increase over dofetilide control, less the hit threshold does the source give for `O=C(NNC(=S)NC(=O)c1sc2ccccc2c1Cl)c1ccc(Cl)cc1` here?
Answer: Its activity increase over dofetilide control, less the hit threshold is 70% (active).

Question: `COc1ccc(C2N=C(c3ccccc3)C(C)(C)N2O)cc1` (centres undefined) was tested. Which activity increase over dofetilide control, less the hit threshold did it give?
Answer: The activity increase over dofetilide control, less the hit threshold was -16%.

Question: `Cc1noc(C)c1CSc1ncnc2sc3c(c12)CCCCC3` was tested. Which activity increase over dofetilide control, less the hit threshold did it give?
Answer: The activity increase over dofetilide control, less the hit threshold was 4% (active).

Question: How did the activity increase over dofetilide control, less the hit threshold turn out when `CC1CCCCC1NC(=S)NC(=O)c1cccs1` (centres undefined) was run?
Answer: Its activity increase over dofetilide control, less the hit threshold is 44% (active).

Question: `Cc1cccc(NC(=S)c2nc3ccccc3s2)c1` was tested. Which activity increase over dofetilide control, less the hit threshold did it give?
Answer: Its activity increase over dofetilide control, less the hit threshold is -12%.

Question: How did the activity increase over dofetilide control, less the hit threshold turn out when `COc1ccc(-c2cnn(C3CCS(=O)(=O)C3)c2N)cc1` (centres undefined) was run?
Answer: Its activity increase over dofetilide control, less the hit threshold is -23%.
